Assay results from PubChem BioAssay (Tox21).
A number with no mark means an inactive call. Records with an inconclusive call do not appear. Where a call stands in place of a potency, no number is given. Calls of active or inactive are those of the source. Calls come from the whole dose curve.

Key:
[1] = biological target: Acetylcholinesterase (Homo sapiens) (UniProt P22303); assay: Acetylcholinesterase (AChE) small molecule antagonists: colormetric cell-based qHTS assay (AID 1347395); details: SH-SY5Y cells AChE activity, colorimetric (Ellman); series mostly up to 115 µM; note: nearly all actives have a fitted effect of over 30% in size; note: potency is the fitted concentration of half-maximal effect
Procedure, shortened: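 SH-SY5Y cells attached overnight, exposed to compound 30 min at 37 C, then given DTNB/acetylthiocholine; after 90 min at 37 C, colorimetric thiocholine read gives cellular AChE activity.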

[2] = biological target: Acetylcholinesterase (Homo sapiens) (UniProt P22303); assay: Acetylcholinesterase (AChE) small molecule antagonists: enzyme-based qHTS assay (AID 1347397); details: Potency: AChE enzyme activity inhibition; outcome: AChE enzyme activity inhibition; series mostly up to 115 µM; note: nearly all actives have a fitted effect of over 55% in size
Procedure, shortened: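 rhAChE 50 mU/mL (dispensed) + cpd or DMSO, 30 min RT; add DTNB/acetylthiocholine cocktail, 10 min RT; colorimetric thiocholine readout. qHTS, 1536-well format.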

[3] = biological target: Acetylcholinesterase (Homo sapiens) (UniProt P22303); assay: Acetylcholinesterase (AChE) small molecule antagonists: fluorescence cell-based qHTS assay (AID 1347398); details: SH-SY5Y cells; Potency: AChE activity; outcome: AChE activity; series mostly up to 115 µM; note: nearly all actives have a fitted effect of over 50% in size; note: potency is the fitted concentration of half-maximal effect
Procedure, shortened: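 Read-out is Thiolite Green fluorescence at Ex/Em = 490/520 nm, formed by reaction with thiocholine released when cellular AChE in SH-SY5Y cells hydrolyzes acetylthiocholine. Compounds were preincubated 30 min at 37 C before substrate.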

[4] = biological target: Acetylcholinesterase (Homo sapiens) (UniProt P22303); assay: Acetylcholinesterase (AChE) small molecule antagonists: enzyme-based qHTS assay with human liver microsomes (AID 1347399); details: Potency: qHTS inhibition; outcome: qHTS inhibition; series mostly up to 115 µM; note: nearly all actives have a fitted effect of over 60% in size
Procedure, shortened: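 Recombinant human AChE (50 mU/mL in the enzyme mix) and human liver microsomes (0.25 mg/mL final) were preincubated with compound and NADPH (0.25 mg/mL final) for 30 min at 37 C. Acetylthiocholine/DTNB was then added; thiocholine was read colorimetrically after 10 min at room temperature.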

Chain of Acetylcholinesterase (Homo sapiens) (P22303 whole entry, looked up): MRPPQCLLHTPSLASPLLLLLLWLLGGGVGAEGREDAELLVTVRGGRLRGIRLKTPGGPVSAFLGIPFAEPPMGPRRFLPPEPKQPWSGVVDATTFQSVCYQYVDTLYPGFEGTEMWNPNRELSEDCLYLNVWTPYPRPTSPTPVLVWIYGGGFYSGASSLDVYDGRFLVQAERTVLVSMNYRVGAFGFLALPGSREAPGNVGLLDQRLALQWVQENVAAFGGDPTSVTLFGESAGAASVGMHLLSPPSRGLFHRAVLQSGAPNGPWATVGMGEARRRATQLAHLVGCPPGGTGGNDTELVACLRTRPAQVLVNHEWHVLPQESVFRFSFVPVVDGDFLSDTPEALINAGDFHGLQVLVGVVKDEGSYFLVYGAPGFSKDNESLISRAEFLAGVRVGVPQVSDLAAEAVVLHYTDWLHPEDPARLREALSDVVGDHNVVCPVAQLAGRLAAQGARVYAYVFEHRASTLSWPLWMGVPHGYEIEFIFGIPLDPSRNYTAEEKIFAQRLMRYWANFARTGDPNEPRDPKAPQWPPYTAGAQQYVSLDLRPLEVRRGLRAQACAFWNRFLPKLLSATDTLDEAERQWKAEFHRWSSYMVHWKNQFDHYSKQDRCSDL

Row | SMILES | Potency [1] | Potency [2] | Potency [3] | Potency [4] | activity, negative = inhibition [1] | activity change, negative = inhibition [2] | activity change, negative = inhibition [3] | activity change, negative = inhibition [4]
1 | CC/C=C\CC/C=C/CO | inactive | inactive | inactive | inactive | – | – | – | –
2 | CCN(CC)CC(=O)OCC(=O)[C@@]1(O)CC[C@H]2[C@@H]3CCC4=CC(=O)CC[C@]4(C)[C@H]3[C@@H](O)C[C@@]21C | inactive | inactive | inactive | inactive | – | – | – | –
3 | CCC(C)COC(=O)CC(C)C (configuration not stated) | inactive | inactive | inactive | inactive | – | – | – | –
4 | O=P(O)(O)C(O)(Cc1cccnc1)P(=O)(O)O | inactive | inactive | inactive | inactive | – | – | – | –
5 | CC(=O)c1c(C)cc(C(C)(C)C)cc1C | inactive | inactive | inactive | inactive | – | – | – | –
6 | CC1(C)CCC[C@]2(C)[C@H]3CCO[C@]3(C)CC[C@@H]12 | inactive | inactive | inactive | inactive | – | – | – | –
7 | CC(CCc1ccc2c(c1)OCO2)NN (configuration not stated) | inactive | inactive | inactive | inactive | – | – | – | –
8 | CC[C@H]1CC[C@H](NCc2cc3c(cc2OC)[C@H]2C[C@H]2C(=O)N3C)[C@H](c2ccccc2)N1 | 31.7 µM (active) | inactive | 35.6 µM (active) | inactive | – | – | – | –
9 | Nc1nc(=O)n([C@@H]2O[C@H](CO)[C@@H](O)[C@@H]2F)cc1I | inactive | inactive | inactive | inactive | – | – | – | –
10 | CCCCCCCCCCCCCCCC/C=C/C1CC(=O)OC1=O (configuration not stated) | inactive | inactive | inactive | inactive | – | – | – | –
11 | Cc1nc(-c2ccc(Cl)cc2)oc1COC(C)(C)C(=O)O | inactive | inactive | inactive | inactive | – | – | – | –
12 | CC(C)COC(=O)C(C)C | inactive | inactive | inactive | inactive | – | – | – | –
13 | CCC(Cl)C(Cl)C(Cl)CC(Cl)C(Cl)C(C)Cl (configuration not stated) | inactive | inactive | inactive | inactive | – | – | – | –
14 | COC(C(=O)O)c1ccccc1 (configuration not stated) | inactive | inactive | inactive | inactive | – | – | – | –
15 | Cc1cccc(C)c1NC(=O)C(C)N (configuration not stated) | inactive | inactive | inactive | inactive | – | – | – | –
16 | c1ccc(CNCc2ccccc2)cc1 | inactive | inactive | inactive | inactive | – | – | – | –
17 | C=CCN1CCc2nc(N)sc2CC1 | inactive | inactive | inactive | inactive | – | – | – | –
18 | NC(=O)Nc1ccccc1 | inactive | inactive | inactive | inactive | – | – | – | –
19 | CCCCC1=NC2(CCCC2)C(=O)N1Cc1ccc(-c2ccccc2-c2nn[nH]n2)cc1 | inactive | inactive | inactive | inactive | – | – | – | –
20 | CC(C)=CCCC(C)O (configuration not stated) | inactive | inactive | inactive | inactive | – | – | – | –
21 | CC[C@@H]1C[C@H](N(Cc2cc(C(F)(F)F)cc(C(F)(F)F)c2)C(C)=O)c2cc(C(F)(F)F)ccc2N1C(=O)OC(C)C | inactive | inactive | inactive | inactive | – | – | – | –
22 | CC/C=C\CCOC(=O)C(C)C | inactive | inactive | inactive | inactive | – | – | – | –
23 | CCCCCCCCCCCC(=O)[O][Sn]([CH2]CCC)([CH2]CCC)[O]C(=O)CCCCCCCCCCC | inactive | inactive | inactive | inactive | – | – | – | –
24 | FC(F)OC(Cl)C(F)(F)F (configuration not stated) | inactive | inactive | inactive | inactive | – | – | – | –
25 | CCCC(=O)O[C@]1(C(=O)COC(=O)CC)CC[C@H]2[C@@H]3CCC4=CC(=O)CC[C@]4(C)[C@H]3[C@@H](O)C[C@@]21C | – | – | – | – | 0.0881% [at 23.6 µM] | 0.139% [at 23.6 µM] | 1.87% [at 23.8 µM] | -1.51% [at 23.6 µM]
26 | CC(C(=O)O)c1ccc(CC2CCCC2=O)cc1 (configuration not stated) | inactive | inactive | inactive | inactive | – | – | – | –
27 | NC(=O)NS(=O)(=O)c1ccc(Cl)cc1 | inactive | inactive | inactive | inactive | – | – | – | –
28 | COc1ccc(/C=C/S(=O)(=O)NC(=O)c2ccc(C)cc2Cl)cc1 | inactive | inactive | inactive | inactive | – | – | – | –
